Reference: PubChem BioAssay (NCATS)
Records with an inconclusive call do not appear. Active and inactive are the calls of the source. The call rests on the fitted dose curve; in most records, active means well fitted curve in the direction sought with a large enough effect; inconclusive means small, poorly fitted or top-dose-only effect, or another doubt; inactive means no such curve, though single readings can be large; an effect the other way counts as inactive or inconclusive.

Assays:
[1] = qHTS assay for measurement of the activity of small molecule inhibitors on Zika virus induced Caspase-3 activity in human iPSC derived neural progenitor cells (hNPCs) (AID 1224857); further: % of control where 0% means no effect; nearly all actives have a fitted effect of over 65% in size
Outline: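 Caspase-3/7 induction by a 6-hour ZIKV infection was quantified with a luminescent Caspase-Glo 3/7 reagent incubated 30 minutes at room temperature. Compounds were preincubated with hNPCs for 1 hour; inhibition was calculated against uninfected and infected control wells.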

[2] = qHTS assay for measurement of the activity of small molecule inhibitors on Zika virus induced Caspase-3 activity in human astrocytoma cells (AID 1224859);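 further: plate controls were ZIKV-infected untreated cells for no effect and uninfected cells for full effect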
Outline: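 In SNB-19 cells plated at 250 cells/well and grown 16-20 h, compounds were applied 1 h before ZIKV (2 FFU/cell). Six hours later caspase-3/7 luminescence was recorded.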

[3] = qHTS assay to identify small molecule inhibitors of chordoma cells - UCH-1 (AID 1259355); further: on the % scale 0 is the no-effect control and ±100 the full control effect; nearly all actives have a fitted effect of over 55% in size
Outline: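 Luminescent ATP read-out (CellTiter-Glo, 30min at room temperature) measured viability of UCH-1 cells exposed for 48hr to test drugs at 15 concentrations, co-dosed with a five-agent combination of auranofin, camptothecin, doxorubicin, rubitecan and topotecan.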

[4] = qHTS assay to identify small molecule inhibitors of chordoma cells - UCH-2 (AID 1259356); further: series mostly up to about 46 µM; on the % scale 0 is the no-effect control and ±100 the full control effect
[5] = P-glycoprotein substrates identified in KB-8-5-11 adenocarcinoma cell line, qHTS therapeutic library screen (AID 1346987); conditions: outcome: dose series up to 44.5 µM; further: nearly all actives have a fitted effect of over 65% in size
Outline: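 P-gp-mediated resistance screen: KB-8-5-11 cells treated 72 h with compounds in dose-response. CellTiter-Glo viability.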

[6] = NS1 protein of Zika virus - qHTS assay to identify small molecule inhibitors in human HEK 293 cells (AID 1347053);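 further: series mostly up to about 46 µM; plate controls were infected untreated cells for no effect and uninfected cells for full effect; nearly all actives have a fitted effect of over 55% in size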
Outline: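 HEK 293; 20 h pre-culture, 37 C/5% CO2; cpd 1 h pre-infection; ZIKV MR766, MOI = 0.5, 24 h, 37 C; TR-FRET NS1 readout (two anti-NS1 Abs); norm. to no-virus vs infected.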

[7] = qHTS of pediatric cancer cell lines to identify multiple opportunities for drug repurposing: Primary screen for TC32 cells (AID 1347089); further: on the % scale 0 is the no-effect control and ±100 the full control effect; nearly all actives have a fitted effect of over 60% in size
Outline: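 Luminescent ATP read-out (CellTiter-Glo) of metabolically active TC32 cells after 48 h exposure. Concentration-response curves came from 11-point (MIPE, 0.78 nM–46 µM) or 8-point (NPC, 0.59 nM–46 µM) primary titrations; follow-up used 11 points.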

[8] = qHTS of pediatric cancer cell lines to identify multiple opportunities for drug repurposing: Primary screen for DAOY cells (AID 1347090);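 further: series mostly up to about 46 µM; plate controls were DMSO for no effect and bortezomib for full effect; nearly all actives have a fitted effect of over 55% in size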
Outline: (§1)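 Eight- or eleven-point concentration series, 48 h treatment at 37 degrees C in growth media; readout CellTiter-Glo luminescence. Potency and efficacy were taken from the concentration-response curves.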

[9] = qHTS of pediatric cancer cell lines to identify multiple opportunities for drug repurposing: Primary screen for SJ-GBM2 cells (AID 1347091);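 further: plate controls were DMSO neutral control for no effect and bortezomib for full effect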
Outline: as §1

[10] = qHTS of pediatric cancer cell lines to identify multiple opportunities for drug repurposing: Primary screen for A673 cells (AID 1347092); further: on the % scale 0 is the no-effect control and ±100 the full control effect; nearly all actives have a fitted effect of over 45% in size
Outline: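 Cell viability of A673 measured by CellTiter-Glo ATP luminescence after 48 hours compound exposure. Dilution series spanned 0.78 nM to 46 µM (MIPE, 11-point) or 0.59 nM to 46 µM (NPC, 8-point); bortezomib 2.3 uM positive control.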

[11] = qHTS of pediatric cancer cell lines to identify multiple opportunities for drug repurposing: Primary screen for SK-N-MC cells (AID 1347093);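 further: series mostly up to about 46 µM; plate controls were DMSO neutral control for no effect and bortezomib for full effect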
Outline: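 Metabolically active cells were quantified by ATP-dependent luminescence (CellTiter-Glo, 15 min at room temperature) following 48 h treatment. Cells had been plated at 500-1,000 per well and settled for 5 h beforehand.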

[12] = qHTS of pediatric cancer cell lines to identify multiple opportunities for drug repurposing: Primary screen for BT-37 cells (AID 1347094);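 further: series mostly up to about 57 µM; plate controls were DMSO for no effect and bortezomib for full effect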
Outline: (§2)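 Readout: CellTiter-Glo luminescence, 48 h treatment. Controls DMSO (neutral) and bortezomib 2.3 µM final (positive). Potency and efficacy taken from primary-screen concentration-response curves.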

[13] = qHTS of pediatric cancer cell lines to identify multiple opportunities for drug repurposing: Primary screen for NB-EBc1 cells (AID 1347095);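 further: plate controls were DMSO neutral control for no effect and bortezomib for full effect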
Outline: as §2

[14] = qHTS of pediatric cancer cell lines to identify multiple opportunities for drug repurposing: Primary screen for U-2 OS cells (AID 1347096);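 further: plate controls were DMSO wells for no effect and bortezomib positive control wells for full effect; nearly all actives have a fitted effect of over 50% in size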
Outline: (§3)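 Cells (500-1,000/well) in growth media were settled 5 h at 37 degrees C, then given compounds for 48 h. Viability was read as CellTiter-Glo luminescence. Primary runs used MIPE at 11 points (0.78 nM-46 µM) and NPC at 8 points (0.59 nM-46 µM); follow-ups used 11 points.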

[15] = qHTS of pediatric cancer cell lines to identify multiple opportunities for drug repurposing: Primary screen for Saos-2 cells (AID 1347097); further: on the % scale 0 is the no-effect control and ±100 the full control effect; nearly all actives have a fitted effect of over 40% in size
Outline: as §2

[16] = qHTS of pediatric cancer cell lines to identify multiple opportunities for drug repurposing: Primary screen for SK-N-SH cells (AID 1347098); further: on the % scale 0 is the no-effect control and ±100 the full control effect; nearly all actives have a fitted effect of over 65% in size
Outline: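 Cells (500-1,000/well) rested 5 h, then received compounds for 48 h; metabolically active cells were measured by CellTiter-Glo luminescence. Final concentrations spanned up to 46 µM (MIPE, 11-point) or 0.59 nM-46 µM (NPC, 8-point) in primary screens, 11-point in follow-ups.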

[17] = qHTS of pediatric cancer cell lines to identify multiple opportunities for drug repurposing: Primary screen for NB1643 cells (AID 1347099); further: nearly all actives have a fitted effect of over 50% in size; further: potency means the concentration at half of the fitted maximal effect;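 on activity change, negative = cytotoxic: plate controls were DMSO neutral control for no effect and bortezomib positive control for full effect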
Outline: as §2

[18] = qHTS of pediatric cancer cell lines to identify multiple opportunities for drug repurposing: Primary screen for LAN-5 cells (AID 1347100);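 further: plate controls were DMSO neutral control for no effect and bortezomib positive control for full effect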
Outline: as §3

[19] = P-glycoprotein substrates identified in KB-3-1 adenocarcinoma cell line, qHTS therapeutic library screen (AID 1346986); conditions: outcome: dose series up to 44.5 µM; further: on the % scale 0 is the no-effect control and ±100 the full control effect; nearly all actives have a fitted effect of over 60% in size
Outline: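 KB-3-1 parental cells and P-gp-overexpressing KB-8-5-11 (colchicine omitted during assay) plated at 500 cells/well, dosed in dose-response, incubated 72 h at 37 degree C. CellTiter-Glo luminescence read; KB-8-5-11 also tested with tariquidar.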

Nc1ncnc(Nc2ccccc2)n1
inactive: outcome [1] | outcome [2] | outcome [3] | outcome [4] | outcome [5] | outcome [6] | outcome [7] | outcome [8] | outcome [9] | outcome [10] | Potency [11] | outcome [12] | outcome [13] | outcome [14] | outcome [15] | outcome [16] | Potency [17] | outcome [18]

N[C@@H](Cc1ccc(O)cc1)C(=O)O
inactive: activity change, negative = inhibition [1] 4.45% [at 9.06 µM] | activity change, negative = inhibition [2] -11% [at 9.06 µM] | outcome [3] | outcome [4] | outcome [5] | activity change, negative = inhibition [6] 1.13% [at 9.2 µM] | activity change, negative = cytotoxic [7] 18.1% [at 9.17 µM] | activity change, negative = cytotoxic [8] 6.24% [at 9.22 µM] | activity change, negative = cytotoxic [9] 12% [at 9.22 µM] | activity change, negative = cytotoxic [10] 2.23% [at 9.22 µM] | activity change, negative = cytotoxic [11] 11% [at 9.22 µM] | activity change, negative = cytotoxic [12] 20.6% [at 11.5 µM] | activity change, negative = cytotoxic [13] 15% [at 9.22 µM] | activity change, negative = cytotoxic [14] 16.3% [at 9.22 µM] | activity change, negative = cytotoxic [15] 14.8% [at 9.22 µM] | activity change, negative = cytotoxic [16] 5.3% [at 11.4 µM] | activity change, negative = cytotoxic [17] 17.5% [at 9.22 µM] | activity change, negative = cytotoxic [18] 6.26% [at 9.22 µM]

CN1CCN(C(=O)C2CCCCC2)CC1
inactive: outcome [1] | outcome [2] | outcome [3] | outcome [4] | outcome [5] | outcome [6] | outcome [7] | outcome [8] | outcome [9] | outcome [10] | Potency [11] | outcome [12] | outcome [13] | outcome [14] | outcome [15] | outcome [16] | Potency [17] | outcome [18]

CN[C@@H]1[C@H](O)[C@H](NC)[C@H]2O[C@@]3(O)C(=O)C[C@@H](C)O[C@H]3O[C@@H]2[C@H]1O
inactive: outcome [1] | outcome [2] | outcome [3] | outcome [4] | outcome [5] | outcome [6] | outcome [7] | outcome [8] | outcome [9] | outcome [10] | Potency [11] | outcome [12] | outcome [13] | outcome [14] | outcome [15] | outcome [16] | Potency [17] | outcome [18]

COc1ccc(-c2cc(=O)c3c(O)cc(O[C@@H]4O[C@H](CO[C@@H]5O[C@@H](C)[C@H](O)[C@@H](O)[C@H]5O)[C@@H](O)[C@H](O)[C@H]4O)cc3o2)cc1O
inactive: outcome [1] | outcome [2] | outcome [3] | outcome [4] | outcome [5] | outcome [6] | outcome [7] | outcome [8] | outcome [9] | outcome [10] | Potency [11] | outcome [12] | outcome [13] | outcome [14] | outcome [15] | outcome [16] | Potency [17] | outcome [18]

CCCCCCCCCCCCCCCCCCO
inactive: outcome [1] | outcome [2] | outcome [3] | outcome [4] | outcome [5] | outcome [6] | outcome [7] | outcome [8] | outcome [9] | outcome [10] | Potency [11] | outcome [12] | outcome [13] | outcome [14] | outcome [15] | outcome [16] | outcome [18]

CCCCCC(N)=O
inactive: outcome [1] | outcome [2] | outcome [3] | outcome [4] | outcome [5] | outcome [6] | outcome [7] | outcome [8] | outcome [9] | outcome [10] | Potency [11] | outcome [12] | outcome [13] | outcome [14] | outcome [15] | outcome [16] | Potency [17] | outcome [18]

CC(C)C[C@@H](N)C(=O)O
active: Potency [17] 1 nM
inactive: outcome [1] | outcome [2] | outcome [3] | outcome [4] | outcome [19] | outcome [5] | outcome [6] | outcome [7] | outcome [8] | outcome [10] | outcome [12] | outcome [13] | outcome [15] | outcome [16] | outcome [18]

CC(C)CCCC(C)CCCC(C)CCCCC(C)CCCC(C)CCCC(C)C (centres undefined)
inactive: outcome [1] | outcome [2] | outcome [3] | outcome [4] | outcome [5] | outcome [6] | outcome [7] | outcome [8] | outcome [9] | outcome [10] | Potency [11] | outcome [12] | outcome [13] | outcome [14] | outcome [15] | outcome [16] | Potency [17] | outcome [18]

CCN(CC)CCc1nc(-c2ccccc2)no1
inactive: outcome [1] | outcome [2] | outcome [3] | outcome [4] | outcome [5] | outcome [6] | outcome [7] | outcome [8] | outcome [9] | outcome [10] | Potency [11] | outcome [12] | outcome [13] | outcome [14] | outcome [15] | outcome [16] | Potency [17] | outcome [18]

C/C=C/C(=O)N(CC)c1ccccc1C
inactive: outcome [1] | outcome [2] | outcome [3] | outcome [4] | outcome [5] | outcome [6] | outcome [7] | outcome [8] | outcome [9] | outcome [10] | Potency [11] | outcome [12] | outcome [13] | outcome [14] | outcome [15] | outcome [16] | Potency [17] | outcome [18]

O=C(O)c1ccc[n+]([O-])c1
inactive: outcome [1] | outcome [2] | outcome [3] | outcome [4] | outcome [5] | outcome [6] | outcome [7] | outcome [8] | outcome [9] | outcome [10] | Potency [11] | outcome [12] | outcome [13] | outcome [14] | outcome [15] | outcome [16] | Potency [17] | outcome [18]

CC(N)CCCC(C)(C)O (centres undefined)
inactive: outcome [1] | outcome [2] | outcome [3] | outcome [4] | outcome [5] | outcome [6] | outcome [7] | outcome [8] | outcome [9] | outcome [10] | Potency [11] | outcome [12] | outcome [13] | outcome [14] | outcome [15] | outcome [16] | Potency [17] | outcome [18]

O[C@@H]1CO[C@H]2[C@@H]1OC[C@@H]2O
inactive: outcome [1] | outcome [2] | outcome [3] | outcome [4] | outcome [5] | outcome [6] | outcome [7] | outcome [8] | outcome [9] | outcome [10] | Potency [11] | outcome [12] | outcome [13] | outcome [14] | outcome [15] | outcome [16] | Potency [17] | outcome [18]
